In PubChem BioAssay (NCATS):
Results filed as inconclusive are left out. A number with no mark means an inactive call. The source made the active and inactive calls. Calls follow the shape of the dose curve; as a rule, active = well fitted curve in the direction sought with a large enough effect; inconclusive = small, poorly fitted or top-dose-only effect, or another doubt; inactive = no such curve, though single readings can be large or run the other way.

Experiment: qHTS Assay for Identifying Gametocytocidal Compounds (AID 743244);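 as to max response: actives lower the fluorescent signal which means gametocytes are killed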
Settings: P. falciparum 3D7 stage III-V gametocytes, alamarBlue, 72 h; max response: stronger effect = lower value
Summary of the method: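 Late gametocytes (III–V), P. falciparum 3D7; 72 h drug, then 24 h alamarBlue; resazurin reduction read by fluorescence.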
% is scaled to controls: 0 for no effect and ±100 for the full control effect; potency is read from the fitted curve at half-maximal effect.

For CN1CC[C@@]2(C)c3cc(OC(=O)Nc4ccccc4)ccc3N(C)[C@@H]12, the Potency was 1.12 µM (active).
For Ic1ccccc1CNC1C2CCN(CC2)C1C(c1ccccc1)c1ccccc1 (configuration not stated), the Potency was 1.78 µM (active).

Point of comparison: COc1cc(CC(C)N)c(OC)cc1I (configuration not stated), max response 3.52%. Against it:
- N[C@@H](CCl)C(=O)O — higher, 3.64%
- CN(C(=O)Cc1ccc(Cl)c(Cl)c1)C(CN1CCCC1)c1cccc(OCC(=O)O)c1 (configuration not stated) — higher, 13%
- C[C@H](Cc1ccc2c(c1)OC(C(=O)O)(C(=O)O)O2)NC[C@H](O)c1cccc(Cl)c1 — higher, 13.1%
- N=C(N)c1ccc(CS(=O)(=O)F)cc1 — lower, 2.02%
- CC12NC(Cc3ccccc31)c1ccccc12 (configuration not stated) — higher, 3.88%
- COC(=O)N1CCN(C(=O)Cc2ccc(Cl)c(Cl)c2)C(CN2CCCC2)C1 (configuration not stated) — higher, 14.6%
- CN1CCc2cc(O)cc3c2[C@H]1Cc1ccc(O)c(O)c1-3 — higher, 32.9%
- O=[N+]([O-])c1cc(O)c(O)c([N+](=O)[O-])c1 — lower, -6.67%
- C#CCN[C@H](C)Cc1ccccc1 — higher, 19.2%
- NC(CCCCCP(=O)(O)O)C(=O)O (configuration not stated) — lower, -2.34%
- NC(C(=O)O)c1cc(=O)[nH]o1 (configuration not stated) — higher, 7.64%
- CC(C)(C)c1o[nH]c(=O)c1CC(N)C(=O)O (configuration not stated) — lower, 2.4%
- C/C(O)=C(\C#N)C(=O)Nc1cc(Br)ccc1Br — lower, -6.48%
- CC(=O)c1c(O)c(C)c(O)c(Cc2c(O)c3c(c(C(=O)/C=C/c4ccccc4)c2O)OC(C)(C)C=C3)c1O — higher, 17.7%
